Screening results (PubChem BioAssay)
DT40 TDP1 no CPT: qHTS for Inhibitors of human tyrosyl-DNA phosphodiesterase 1 (TDP1): qHTS in cells in absence of CPT; DT40 Tdp1-/- hTDP1 cells, no CPT, ATP luminescence, 48 h; Potency, µM (series often up to 46.2 µM), inactives show at the highest dose activity change, negative = growth inhibition, usual class: inhibitors; 15% of 420,000 active; AID 686978, 2013; also: potency is read from the fitted curve at half-maximal effect; nearly all actives have a fitted effect of over 55% in size
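Chicken DT40 Tdp1-/- cells stably complemented with human TDP1 were seeded at 400 cells/well with DMSO in place of 20 nM camptothecin. After compound pinning, cells grew at least 48 hr at 37 °C; viability read by CellTiter-Glo luminescence.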
DT40 TDP1 CPT: DT40-hTDP1 cell growth loss with CPT; chicken DT40 Tdp1-/-;hTDP1 cells + 20 nM CPT, ATP luminescence, 48 h; Potency, µM (doses to about 46.2 µM), for the others: at the highest dose activity change, negative = growth inhibition, most hits filed as inhibitors; 12% of 420,000 active; AID 686979; also: potency is read from the fitted curve at half-maximal effect; nearly all actives have a fitted effect of over 55% in size
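Cell growth measured by CellTiter-Glo luminescence after a minimum 48 h, 37 C compound exposure with 20 nM CPT in Tdp1-knockout DT40 cells stably expressing hTDP1, seeded 400/well; qHTS titration format.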
HT1080NT lethal: kills 2HG-producing HT-1080-NT fibrosarcoma cells; HT-1080-NT fibrosarcoma viability, CellTiter-Glo ATP luminescence, 48 h; Potency, µM (top dose mostly 46.1 µM), for inactives: at the top dose activity, negative = less viability, hits mostly cytotoxic; 1.6% of 360,000 active;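 also: NT is the 2HG producing partner of a matched IDH1 knockdown line; potency is read from the fitted curve at half-maximal effect; 0% = DMSO-treated cells and -100% = media-only wells without cells; nearly all actives have a fitted effect of over 55% in size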
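Luminescent CellTiter-Glo readout after 48 hours of compound exposure at 37 degrees C defined viability of HT-1080-NT cells. Activity was normalized to DMSO wells and cell-free media wells; concentration-response curves were fitted and assigned curve classes.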
IL1B secr inh: blocks inflammasome-driven IL-1 beta release. 4.7% of 360,000 active. activity change, % at 57.5 µM. THP-1 LPS/ATP IL-1B secretion, AlphaLISA, 16 h; active compounds read low; in the data active = activity change below about -50%; inconclusive = mostly about -30% to -49%
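Secreted IL-1B measured by AlphaLISA bead assay after 16 h compound exposure of THP-1 cells; compounds (final up to 57.5 uM) added 1 h before LPS (250 ng/mL) and ATP (1.25 mM) stimulation; lower signal means less secretion.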
HT1080 IDH1KD tx: kills HT-1080 cells with IDH1 knockdown; HT-1080 IDH1 knockdown viability, ATP luminescence, 48 h; Potency, µM (series often up to 46.1 µM), for the others: at the highest dose activity, negative = toxicity, hits mostly cytotoxic; 2% of 360,000 active; AID 686971;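 also: potency is read from the fitted curve at half-maximal effect; 0% = DMSO wells and -100% = cell-free medium wells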
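% activity derives from luminescence (CellTiter-Glo), normalised to DMSO and no-cell wells. HT-1080-IDH1KD cells, 750/well, had 48 h compound exposure at 37 °C.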
* = called active by the depositor; [ ] = another dose, or the depositor's remark. Sampled rows, rich in hits. Any-hit rate of the full collection: about 19%. Unless noted, calls follow the shape of the dose curve; as a rule, active = well fitted curve in the direction sought with a large enough effect; inconclusive = small, poorly fitted or top-dose-only effect, or another doubt; inactive = no such curve, though single readings can be large; an effect the other way counts as inactive or inconclusive. Unless noted, % is scaled to controls: 0 for no effect and ±100 for the full control effect.

Screening CCCCCCN1CCN(c2ccc(Cl)cc2)CC1 returned DT40 TDP1 no CPT inconclusive, DT40 TDP1 CPT 2%, HT1080NT lethal 1%, IL1B secr inh 22 and HT1080 IDH1KD tx 10%.
For CC1(C)S[C@@H]2[C@H](N)C(=O)N2[C@H]1C(=O)O the results were DT40 TDP1 no CPT -5%[9.04 µM] and DT40 TDP1 CPT -8%[9.04 µM].
Screening N#Cc1cccc(NC(=O)c2sc3nc4c(cc3c2N)N2CCC4CC2)c1 returned DT40 TDP1 no CPT 13µM* and DT40 TDP1 CPT 4.1µM*.
For COc1ccc(OC)c(CN2CCN(C(=O)COc3cccc(C)c3)CC2)c1 the results were DT40 TDP1 no CPT inconclusive, DT40 TDP1 CPT 26µM*, HT1080NT lethal -1%, IL1B secr inh -4 and HT1080 IDH1KD tx -1%.
For CC1([N+](=O)[O-])COP(=O)(Nc2ccccc2F)OC1 (configuration not stated) the results were DT40 TDP1 no CPT -10%, DT40 TDP1 CPT -9%, HT1080NT lethal 17%, IL1B secr inh 5 and HT1080 IDH1KD tx 11%.
`CCC(C)OC(=O)c1c(N)n(Cc2cccs2)c2nc3ccccc3nc12` (configuration not stated) gave DT40 TDP1 no CPT inconclusive, DT40 TDP1 CPT inconclusive, HT1080NT lethal -16%, IL1B secr inh inconclusive and HT1080 IDH1KD tx inconclusive.
Screening C=C1C([C@@H](O)C[C@H](C)C2O[C@@]3(CCCCO3)CC[C@H]2C)OC2CC[C@@]3(CC[C@@H](/C=C/[C@@H](C)C4CC(C)=C[C@]5(O4)O[C@H](C[C@@](C)(O)C(=O)O)CCC5O)O3)OC2[C@@H]1O (some centres not stated) returned DT40 TDP1 no CPT 0.01µM* and DT40 TDP1 CPT 0.013µM*.
Screening COc1cc(C)c(-c2nc(CN3C[C@@H]4C[C@@H](C3)c3cccc(=O)n3C4)c(C)o2)cc1C returned DT40 TDP1 no CPT inconclusive, DT40 TDP1 CPT inconclusive, HT1080NT lethal -20%, IL1B secr inh -115* and HT1080 IDH1KD tx -13%.
`CCOc1ccc(NC(=O)CN(c2ccc(Cl)cc2C)S(=O)(=O)c2ccccc2)cc1` gave DT40 TDP1 no CPT 10µM* and DT40 TDP1 CPT 8.2µM*.
CNC(C)CCC=C(C)C (configuration not stated) was read as DT40 TDP1 no CPT 15µM* and DT40 TDP1 CPT inconclusive.
Screening C/C(=N\N(C)c1ccccc1)c1c(O)[nH]c(=O)[nH]c1=O returned DT40 TDP1 no CPT -23%, DT40 TDP1 CPT -8%, HT1080NT lethal inconclusive, IL1B secr inh 7 and HT1080 IDH1KD tx inconclusive.
For CC(C)(C)C(=O)c1cn(Cc2ccccc2)c2ccccc12 the results were DT40 TDP1 no CPT inconclusive, DT40 TDP1 CPT inconclusive, HT1080NT lethal -28%, IL1B secr inh -5 and HT1080 IDH1KD tx -18%.
COc1ccc(C(=O)C2CCCN(CC3CCCCC3)C2)cc1OC (configuration not stated) was read as DT40 TDP1 no CPT inconclusive, DT40 TDP1 CPT inconclusive, HT1080NT lethal 1%, IL1B secr inh -11 and HT1080 IDH1KD tx 8%.
Screening CCCCCc1nc2c(c(=O)c3ccccc3n2C)c(=O)n1C1CCCCCC1 returned DT40 TDP1 no CPT 18µM*, DT40 TDP1 CPT 21µM*, HT1080NT lethal inconclusive, IL1B secr inh 10 and HT1080 IDH1KD tx inconclusive.
`CCCCN1C(=O)/C(=C/C=C/c2ccco2)C(=O)NC1=S` gave DT40 TDP1 no CPT -12%, DT40 TDP1 CPT -26%, HT1080NT lethal 0%, IL1B secr inh -9 and HT1080 IDH1KD tx 12%.
